Hit rate of the full screen: of about 370,000 compounds, about 2,300 (0.62%) were called active. The full list was thinned out, with actives kept by preference. A number with no mark means an inactive call.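 Rule for the calls: active = lowest replicate activation of at least 40%, so every replicate reaches that level; inactive = the rest.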

A short description of this test: GLuc luminescence reporter in INS-1E cells, primary screen for activators of glucose-dependent secretion of insulin (AID 743287).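 Note: 0% = median of neutral control wells and 100% = median of IBMX positive control wells.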 Conditions: INS-1E GLuc reporter insulin secretion, 2-3 h, at 16.6 µM, stronger effect = higher value.
Regarding `COc1cccc(NC(=O)CSc2nnc(Cc3ccc(OC)c(OC)c3)o2)c1`, the activation is 37.6%.

Regarding `CCS(=O)(=O)Nc1ccc2c(c1)C(=O)N(C)[C@H]1CC[C@@H](CC(=O)N3CCCCC3)O[C@H]1CO2`, the activation is -5.88%. Regarding `CCCNC(=O)N1CC(=O)N2[C@H](CO)[C@H](c3ccc(C#Cc4cccc(OC)c4)cc3)[C@H]2C1`, the activation is -24.3%. Under `COCCCNC(=O)CNC(=O)c1nn(-c2ccc(OC)cc2)c(=O)c2ccccc12` stands 5.37%; under `CC=CCn1c(SCCCc2ccccc2)nc2c1c(=O)[nH]c(=O)n2C`, 3.95%. Regarding `O=C1[C@H](Cc2ccc(C(F)(F)F)cc2)CCn2nncc2COC[C@@H]2CCCCN12`, the activation is 1.36%. For the compound `CC(C)C#Cc1ccc2c(c1)O[C@@H](CN(C)C(=O)C1CCC1)[C@@H](C)CN([C@@H](C)CO)S2(=O)=O`, the activation is -2.35%. Under `COc1ccc(NC(=O)Nc2cccc3c2O[C@H](CN(C)Cc2ccc(Cl)c(Cl)c2)[C@H](C)CN([C@@H](C)CO)C3=O)cc1` stands -19%; under `c1ccc(-c2ccccc2OCCN2CCCCC2)cc1`, 53.2% (active). In the case of `CCOc1ncccc1C(=O)NCCc1ccc(OC)cc1`, the activation is 35.2%. Take `Cn1c(=O)oc2cc(S(=O)(=O)N3CCC(C(=O)Nc4ccc(OC(F)(F)F)cc4)CC3)ccc21`: the activation is 48.6% (active). On to `NC(Cc1ccccc1)c1csc(Nc2cc(Oc3ccccc3)ncn2)n1` (centres undefined), for which the activation was -24.7%. With `O=C(O)CCCCCCCCCC[n+]1ccccc1`, the activation was 91.6% (active). Under `C[C@H](CO)N1C[C@H](C)[C@@H](CN(C)C(=O)C2CC2)Oc2ncc(C#CC(C)(C)O)cc2C1=O` stands 3.22%; under `CNC(=O)C[C@H]1CC[C@@H]2[C@H](COc3ccc(NC(=O)C(C)C)cc3C(=O)N2C)O1`, 4.65%; under `Cc1ccc(S(=O)(=O)Nc2ccc3c(c2)C(=O)N([C@@H](C)CO)C[C@@H](C)[C@@H](CN(C)S(=O)(=O)c2ccc(C)cc2)O3)cc1`, -10.5%. `COc1ccc(CCNC(=O)CCn2c(=O)c3ccccc3n(CC(=O)NCC3CCCO3)c2=O)cc1OC` (centres undefined): the activation is 55.9% (active). On to `O=C(CSc1nc2[nH]ncc2c(=O)[nH]1)Nc1ccc(F)cc1`, for which the activation is 5.73%. Consider `CCOc1ccc(/C=N/NC(=O)CSc2ccccn2)cc1O`, for which the activation is 47.7% (active). Turning to `CC(C)C#Cc1ccc([C@H]2[C@@H](C#N)N(C(=O)CN(C)C)[C@H]2CO)cc1`, the activation was 1.29%.

Consider `CCCCOC(=O)c1ccc(NC(c2ccc(C)cc2)P(=O)(OC)OC)cc1` (centres undefined), for which the activation is -63.4%. As to `CCOC(=O)c1sc2nc(C)[nH]c(=O)c2c1C`, the activation was 49.9% (active).

As for `COCCCNC(=S)N(Cc1ccccc1)Cc1ccc(F)cc1`, the activation is -5.03%. With `CC(=O)Nc1ccc(S(=O)(=O)N2CCC(C(=O)NC3CC3)CC2)cc1`, the activation is 29.2%.

These data come from PubChem BioAssay AID743287 (Broad Institute, 2014).
